For assay [1], the system named is PRMT1 (protein arginine N-methyltransferase 1). The experiment in a line: PRMT1 binders on small-molecule microarrays, primary screen, biochemical, small-molecule microarray, 635 nm fluorescence (AID 1088).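 Further: binding of Prmt1 protein to compounds spotted on small-molecule microarray slides.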 The conditions noted are these: small-molecule microarray binding, higher = more signal.
Assay [2] in a line: yeast growth modulation, basal conditions, primary screen, YJM789 clinical isolate, OD600, 24 h (AID 1089).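 Further: growth of clinical yeast isolate S. cerevisiae YJM 789 seeded 1000 cells per well; test concentration not given here.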 The conditions noted are these: S. cerevisiae YJM789 growth, higher = more signal, called active from +8 up or from −8 down.
Assay [3] can be described thus: fission yeast growth modulation, primary screen, strain 972, OD600, 24 h, no modulator (AID 1090).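 Further: basal condition with compound alone and no growth modifier present; test concentration not given here.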 Particulars: S. pombe 972 growth, higher = more signal, called active from +8 up or from −8 down.
Assay [4] is described as follows: S. cerevisiae growth modulation with rapamycin, primary screen, strain BY4716, OD600, 96 h (AID 1091). Further: test concentration not given here. Particulars: higher = more signal, called active from +8 up or from −8 down.
For assay [5], the target named is Torsin-1A-interacting protein 2 (Homo sapiens) (UniProt Q8NFQ8). The experiment in a line: LULL1 binders on small-molecule microarray, primary screen, cell lysate, human LULL1 lysate, 635/667 nm fluorescence (AID 1092).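 Further: probe is lysate of COS7 cells overexpressing human LULL1; score merges per-feature 667 nm fluorescence with signal-to-noise.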 Particulars: hLULL1 lysate binding, 635 nm fluorescence, higher = more signal.
Assay [6] is described as follows: E. coli growth modulation, two-sided OD650, primary screen, E. coli filamentation project, strain DRC41, 24 h (AID 1093).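 Further: MC1000 strain lacking acrAB efflux and sulA so SOS filamentation is blocked; test concentration not given here.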 Particulars: OD650, 24 h, higher = more signal, called active from +8 up or from −8 down.
Assay [7] is described as follows: small-molecule microarray binders of probe aLefty2, primary screen, biochemical, biotinylated probe, 635/667 nm fluorescence (AID 1094).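 Further: score merges spot fluorescence near 667 nm with spot signal-to-noise ratio.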 The conditions noted are these: higher = more signal.
Assay [8] has as its system Noggin (protein binding on small-molecule microarray). The experiment in a line: Noggin binders on small-molecule microarray, primary screen, biochemical, 635/667 nm fluorescence (AID 1095).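 Further: score merges 667 nm feature fluorescence with signal to noise over triplicate slides.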 The conditions noted are these: 635 nm fluorescence, higher = more signal.
The target in assay [9] is Neurogenic locus notch homolog protein 3 (Homo sapiens) (UniProt Q9UM47). The experiment in a line: NOTCH3 binders on small-molecule microarray, primary screen, biochemical, 635/667 nm fluorescence (AID 1096). Particulars: NOTCH3 binding, 635 nm fluorescence, higher = more signal.
Assay [10] in a line: small-molecule microarray binders of probe aEGFR, primary screen, biochemical, biotinylated probe, 635/667 nm fluorescence (AID 1097).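 Further: probe is a biotinylated anti-EGFR antibody binding compounds printed on slides; score combines fluorescence near 667 nm and signal to noise of each spot.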 Particulars: higher = more signal.
For assay [11], the system named is Plasmodium falciparum Sir2 (PF13_0152, Sir2A). The experiment in a line: pfSir2 binders on small-molecule microarrays, primary screen, biochemical, small-molecule microarray, 635 nm fluorescence (AID 1098).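 Further: score merges spot fluorescence intensity with its signal-to-noise ratio.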 The conditions noted are these: small-molecule microarray binding, fluorescence 635 nm; higher = more signal.
A short description of assay [12]: small-molecule microarray binders of probe aDKK1, primary screen, biochemical, biotinylated probe, 635/667 nm fluorescence (AID 1099).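 Further: score merges 667nm spot fluorescence with signal to noise across triplicate slides; reference of the scale not given here.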 The conditions noted are these: higher = more signal.
Assay [13] is described as follows: small-molecule microarray binders of probe aCHRDL2, primary screen, biochemical, biotinylated probe, 635/667 nm fluorescence (AID 1100). The conditions noted are these: higher = more signal.
The nature of assay [14]: splicing luciferase reporter signal modulators, primary screen, spliceosome inhibition project, cell-based, HEK293, splice +/- reporter (AID 1101).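 Further: HEK293 cells carrying a splicing-competent luciferase reporter gene; test concentration not given here.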 Particulars: luminescence, 24 h, higher = more signal, called active from +8 up or from −8 down. In general terms: A reporter such as luciferase makes a cellular process visible.
Assay [15] concerns the target Fibroblast growth factor 10 (Homo sapiens) (UniProt O15520). The experiment in a line: FGF10 binders on small-molecule microarrays, primary screen, biochemical, small-molecule microarray, 635 nm fluorescence (AID 1102). The conditions noted are these: FGF10 binding, fluorescence 635 nm, higher = more signal.
The test system of assay [16] is glycogen synthase kinase-3 (GSK3A per assay name; protocol says GSK3B). The experiment in a line: GSK3 binders on small-molecule microarrays, primary screen, biochemical, small-molecule microarray, 635 nm fluorescence, GSK3A (AID 1103). Further: the record names both GSK3A and GSK3B. Particulars: small-molecule microarray binding, fluorescence 635 nm; higher = more signal.
For assay [17], the target named is Epidermal growth factor receptor (Homo sapiens) (UniProt P00533). The experiment in a line: EGFR binders on small-molecule microarrays, primary screen, biochemical, small-molecule microarray, 635 nm fluorescence (AID 1104).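 Further: score merges 667 nm emission intensity with spot signal to noise over triplicate slides.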 Particulars: EGFR binding, higher = more signal.
The target of assay [18] is Follistatin-related protein 3 (Homo sapiens) (UniProt O95633). The experiment in a line: FSTL3 binders on small-molecule microarrays, primary screen, biochemical, small-molecule microarray, 635 nm fluorescence (AID 1105).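 Further: score merges emission near 667 nm and signal to noise per printed spot across three slides.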 The conditions noted are these: FSTL3 binding, higher = more signal.
The target in assay [19] is Dickkopf-related protein 1 (Homo sapiens) (UniProt O94907). The experiment in a line: DKK1 binders on small-molecule microarrays, primary screen, biochemical, small-molecule microarray, 635 nm fluorescence scan (AID 1106).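 Further: score merges emission near 667 nm with signal to noise over three replicate slides.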 The conditions noted are these: DKK1 binding, higher = more signal.
Assay [20] deals with Inhibin beta A chain (activin A). The experiment in a line: INHBA (activin A) binders on microarrays, primary screen, biochemical, small-molecule microarray, 635 nm fluorescence scan (AID 1107).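 Further: mouse activin A protein probed at 4.33 µg/mL on printed slides; score merges bound-protein fluorescence near 667 nm with spot signal-to-noise.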 Particulars: small-molecule microarray binding, higher = more signal.

The source made the active and inactive calls.

Torsin-1A-interacting protein 2 (Homo sapiens), sequence (Q8NFQ8 whole entry, looked up): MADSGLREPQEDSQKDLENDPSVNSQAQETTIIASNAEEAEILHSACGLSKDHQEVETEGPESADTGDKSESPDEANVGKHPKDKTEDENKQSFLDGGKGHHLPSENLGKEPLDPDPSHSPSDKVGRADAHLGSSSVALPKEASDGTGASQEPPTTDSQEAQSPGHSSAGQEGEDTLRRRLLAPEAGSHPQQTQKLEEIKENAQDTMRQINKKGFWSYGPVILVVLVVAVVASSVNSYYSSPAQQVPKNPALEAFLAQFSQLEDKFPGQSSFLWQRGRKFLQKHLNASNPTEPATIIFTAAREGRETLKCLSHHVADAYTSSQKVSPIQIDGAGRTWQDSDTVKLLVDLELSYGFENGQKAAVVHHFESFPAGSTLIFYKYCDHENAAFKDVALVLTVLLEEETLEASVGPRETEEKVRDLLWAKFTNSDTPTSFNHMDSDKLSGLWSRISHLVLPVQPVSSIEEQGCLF
Epidermal growth factor receptor (Homo sapiens), sequence (P00533 whole entry, looked up): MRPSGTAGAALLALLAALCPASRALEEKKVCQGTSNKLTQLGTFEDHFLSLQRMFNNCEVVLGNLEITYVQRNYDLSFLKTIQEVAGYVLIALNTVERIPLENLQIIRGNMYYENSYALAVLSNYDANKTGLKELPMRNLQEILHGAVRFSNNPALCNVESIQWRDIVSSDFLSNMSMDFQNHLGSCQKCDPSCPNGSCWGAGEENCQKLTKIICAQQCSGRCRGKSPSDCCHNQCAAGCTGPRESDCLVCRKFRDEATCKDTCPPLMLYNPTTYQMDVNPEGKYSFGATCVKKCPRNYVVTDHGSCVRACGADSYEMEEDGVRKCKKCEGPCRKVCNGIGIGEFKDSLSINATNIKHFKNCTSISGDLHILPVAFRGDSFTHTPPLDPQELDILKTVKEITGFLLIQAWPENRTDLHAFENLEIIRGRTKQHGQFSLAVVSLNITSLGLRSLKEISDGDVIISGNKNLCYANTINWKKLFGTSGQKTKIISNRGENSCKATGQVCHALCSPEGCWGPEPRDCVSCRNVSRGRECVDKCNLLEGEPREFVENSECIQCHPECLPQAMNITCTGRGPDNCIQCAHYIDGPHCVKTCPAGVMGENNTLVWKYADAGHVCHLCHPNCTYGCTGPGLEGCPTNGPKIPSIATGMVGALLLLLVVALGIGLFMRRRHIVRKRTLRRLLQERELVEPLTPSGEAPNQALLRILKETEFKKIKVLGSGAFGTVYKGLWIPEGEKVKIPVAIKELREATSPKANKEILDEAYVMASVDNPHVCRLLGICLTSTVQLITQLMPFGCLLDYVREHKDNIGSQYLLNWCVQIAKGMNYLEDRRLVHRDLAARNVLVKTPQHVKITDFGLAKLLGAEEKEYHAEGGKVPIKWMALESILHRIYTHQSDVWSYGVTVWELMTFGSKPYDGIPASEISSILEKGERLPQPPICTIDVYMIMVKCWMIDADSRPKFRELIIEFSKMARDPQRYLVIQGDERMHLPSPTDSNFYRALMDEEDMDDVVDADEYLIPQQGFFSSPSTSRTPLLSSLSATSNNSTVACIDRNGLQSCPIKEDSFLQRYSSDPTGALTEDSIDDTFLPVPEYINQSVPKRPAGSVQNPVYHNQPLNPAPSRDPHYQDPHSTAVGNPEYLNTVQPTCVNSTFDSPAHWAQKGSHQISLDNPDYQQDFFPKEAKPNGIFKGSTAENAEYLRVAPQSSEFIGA
Follistatin-related protein 3 (Homo sapiens), sequence (O95633 whole entry, looked up): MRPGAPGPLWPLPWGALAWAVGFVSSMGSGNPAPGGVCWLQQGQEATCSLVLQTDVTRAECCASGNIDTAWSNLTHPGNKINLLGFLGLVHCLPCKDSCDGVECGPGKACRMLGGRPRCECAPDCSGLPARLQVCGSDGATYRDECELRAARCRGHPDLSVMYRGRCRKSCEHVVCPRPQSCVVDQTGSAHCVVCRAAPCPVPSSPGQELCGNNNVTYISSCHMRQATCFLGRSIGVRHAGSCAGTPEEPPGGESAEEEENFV
Neurogenic locus notch homolog protein 3 (Homo sapiens), sequence (Q9UM47 whole entry, looked up): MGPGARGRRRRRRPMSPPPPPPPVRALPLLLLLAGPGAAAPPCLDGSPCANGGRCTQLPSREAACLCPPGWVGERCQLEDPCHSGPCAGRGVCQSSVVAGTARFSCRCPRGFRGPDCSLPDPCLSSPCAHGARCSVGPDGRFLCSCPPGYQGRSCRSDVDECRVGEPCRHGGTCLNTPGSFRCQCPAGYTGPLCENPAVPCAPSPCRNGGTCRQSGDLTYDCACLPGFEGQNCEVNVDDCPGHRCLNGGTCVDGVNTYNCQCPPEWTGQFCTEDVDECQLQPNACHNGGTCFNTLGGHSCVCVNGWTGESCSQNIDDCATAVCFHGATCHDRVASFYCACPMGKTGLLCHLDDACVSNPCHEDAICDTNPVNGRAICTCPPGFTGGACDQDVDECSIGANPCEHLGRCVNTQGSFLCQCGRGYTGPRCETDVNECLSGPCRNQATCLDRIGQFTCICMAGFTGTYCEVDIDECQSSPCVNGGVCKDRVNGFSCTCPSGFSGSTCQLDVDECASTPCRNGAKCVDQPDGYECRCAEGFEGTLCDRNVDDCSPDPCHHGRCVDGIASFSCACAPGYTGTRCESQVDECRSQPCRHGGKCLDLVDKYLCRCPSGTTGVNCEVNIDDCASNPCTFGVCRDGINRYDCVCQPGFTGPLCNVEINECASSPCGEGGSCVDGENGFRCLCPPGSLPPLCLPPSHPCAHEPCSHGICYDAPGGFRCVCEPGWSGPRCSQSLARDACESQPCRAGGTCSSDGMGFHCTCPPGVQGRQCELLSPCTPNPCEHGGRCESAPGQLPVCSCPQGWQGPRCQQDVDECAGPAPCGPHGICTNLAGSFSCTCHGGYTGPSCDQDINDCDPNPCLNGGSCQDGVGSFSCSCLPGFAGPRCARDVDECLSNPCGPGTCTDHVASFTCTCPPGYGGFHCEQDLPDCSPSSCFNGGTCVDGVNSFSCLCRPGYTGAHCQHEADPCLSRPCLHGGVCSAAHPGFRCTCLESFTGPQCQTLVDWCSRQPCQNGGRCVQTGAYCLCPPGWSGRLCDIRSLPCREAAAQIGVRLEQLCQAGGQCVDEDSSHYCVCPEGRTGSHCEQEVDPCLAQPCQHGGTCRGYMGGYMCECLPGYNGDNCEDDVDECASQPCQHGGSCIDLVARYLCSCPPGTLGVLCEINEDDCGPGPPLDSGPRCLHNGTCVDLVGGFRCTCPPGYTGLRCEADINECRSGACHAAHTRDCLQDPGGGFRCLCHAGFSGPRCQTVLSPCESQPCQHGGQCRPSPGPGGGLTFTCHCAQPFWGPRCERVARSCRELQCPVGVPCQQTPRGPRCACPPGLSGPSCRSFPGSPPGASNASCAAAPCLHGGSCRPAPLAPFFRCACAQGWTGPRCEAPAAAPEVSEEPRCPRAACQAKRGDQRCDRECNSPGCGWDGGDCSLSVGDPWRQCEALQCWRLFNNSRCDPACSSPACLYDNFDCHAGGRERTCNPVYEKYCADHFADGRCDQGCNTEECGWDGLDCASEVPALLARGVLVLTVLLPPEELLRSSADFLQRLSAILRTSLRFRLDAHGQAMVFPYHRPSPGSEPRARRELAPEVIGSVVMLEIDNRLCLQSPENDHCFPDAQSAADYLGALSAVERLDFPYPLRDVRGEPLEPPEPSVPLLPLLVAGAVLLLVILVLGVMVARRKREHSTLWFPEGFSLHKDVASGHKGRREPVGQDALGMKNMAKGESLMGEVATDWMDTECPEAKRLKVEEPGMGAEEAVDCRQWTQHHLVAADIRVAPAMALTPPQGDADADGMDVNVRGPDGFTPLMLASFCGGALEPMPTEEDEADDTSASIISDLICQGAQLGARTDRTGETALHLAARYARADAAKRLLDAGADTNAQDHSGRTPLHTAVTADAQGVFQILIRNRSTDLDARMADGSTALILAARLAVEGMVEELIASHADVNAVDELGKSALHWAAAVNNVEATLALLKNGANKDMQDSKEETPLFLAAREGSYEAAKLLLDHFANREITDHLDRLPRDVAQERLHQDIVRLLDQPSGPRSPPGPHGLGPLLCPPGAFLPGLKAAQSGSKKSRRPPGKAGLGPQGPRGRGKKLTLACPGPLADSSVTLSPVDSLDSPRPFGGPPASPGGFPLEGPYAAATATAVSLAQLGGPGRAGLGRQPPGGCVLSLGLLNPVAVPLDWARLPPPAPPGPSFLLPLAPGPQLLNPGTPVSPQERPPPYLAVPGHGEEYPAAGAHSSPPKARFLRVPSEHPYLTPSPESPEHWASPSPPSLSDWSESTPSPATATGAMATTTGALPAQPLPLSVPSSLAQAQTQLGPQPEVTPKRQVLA
Fibroblast growth factor 10 (Homo sapiens), sequence (O15520 whole entry, looked up): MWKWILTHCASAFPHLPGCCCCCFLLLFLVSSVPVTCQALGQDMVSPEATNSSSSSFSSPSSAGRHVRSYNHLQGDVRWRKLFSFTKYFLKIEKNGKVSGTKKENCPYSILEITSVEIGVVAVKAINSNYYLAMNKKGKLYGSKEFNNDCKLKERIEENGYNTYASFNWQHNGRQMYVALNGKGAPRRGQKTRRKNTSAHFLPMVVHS
Dickkopf-related protein 1 (Homo sapiens), sequence (O94907 whole entry, looked up): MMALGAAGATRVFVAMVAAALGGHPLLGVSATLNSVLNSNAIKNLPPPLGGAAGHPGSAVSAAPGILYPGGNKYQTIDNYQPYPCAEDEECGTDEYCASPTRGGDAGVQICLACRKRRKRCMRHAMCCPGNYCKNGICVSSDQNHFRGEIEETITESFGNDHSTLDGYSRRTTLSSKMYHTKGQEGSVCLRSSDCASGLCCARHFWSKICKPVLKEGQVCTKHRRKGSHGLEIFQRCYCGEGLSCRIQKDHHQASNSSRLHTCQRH

With `C=CC[C@@]12N=C(c3ccc(OCCCO)cc3)O[C@@H]1c1ccccc1N(CCS(=O)(=O)c1ccccc1)C2=O`, the composite z-score in assay [1] is 1.55; in assay [5], 2.34; in assay [7], -0.291; in assay [8], 1.28; in [9] it was 1.13; in assay [10], 0.0153. The composite z-score was 1.22 in assay [11]; -0.183 in [12]; 0.269 in assay [13]; 0.397 in assay [15]; 1.28 in assay [16]; 0.272 in [17]. Also, the values for the composite z-score in assay [18], in assay [19] and in [20] were 1.19, 0.571 and 1.23, respectively. For the same compound, the z-score in assay [2] was -0.484 (inactive); in assay [3], -1.56 (inactive); in assay [4], 0.793 (inactive); in assay [6], 1.45 (inactive); in assay [14], -2.49 (inactive).

As to `Cc1ccc(C(C)CC(O)C2C=CC3C(=O)N(c4ccccc4)C(=O)C3N2Nc2ccc(C(C)C)cc2)o1` (stereo not given), the composite z-score in [1] is 0.843; in assay [5] it was 1.28; in assay [7] it was 0.295; in [8], -0.641; in [9], 1.04; in [10] it was 0.14. Also, the composite z-score in assay [11] amounted to 0.938; in [12], 1.14; in assay [13], 1.37; in assay [15] it was 0.545; in assay [16], 0.777; in assay [17], 0.17. Besides, the composite z-score in assay [18] is 0.679; in assay [19] it was -0.252; in assay [20] it was 1.13. In addition, the z-score in assay [2] is 0.379 (inactive); in assay [3], 0.0145 (inactive); in assay [4], 0.842 (inactive); in assay [6], -1.36 (inactive); in assay [14], 1.46 (inactive).

With `CCOc1cc(C(O)C2C=CC3C(=O)N(C)C(=O)C3N2N2CCCCC2)ccc1O` (stereo not given), the composite z-score in assay [1] was 0.163; in assay [5], 2.56; in assay [7], 0.0209; in assay [8], -0.185; in assay [9] it was 0.0152; in assay [10], 0.0054. Moreover, the composite z-score is 1.56 in assay [11]; 0.637 in assay [12]; 0.101 in assay [13]; 0.264 in assay [15]; -0.37 in assay [16]; 0.287 in [17]. Also, the composite z-score was 0.276 in [18], 0.164 in assay [19] and 0.898 in assay [20]. Moreover, the z-score in assay [2] was 1.26 (inactive); in assay [3] it was 0.803 (inactive); in [4] it was 1.63 (inactive); in [6], -0.613 (inactive); in assay [14], 0.377 (inactive).

With `C=CC[C@@H](OC(=O)Nc1ccc(OC)cc1)c1ccc(OCCO)cc1`, the composite z-score in assay [1] is -0.424; in assay [5], -0.0818; in assay [7], -0.0304; in assay [8], -0.929; in assay [9] it was -0.801; in assay [10] it was -0.338. The composite z-score in assay [11] was 0.468; in [12], -0.211; in assay [13], 0.979; in assay [15], -1.77; in [16], -0.711; in assay [17], -1.99. Also, the composite z-score was -0.993 in assay [18], -2.37 in assay [19] and -2.6 in assay [20]. Moreover, the z-score in assay [2] is -0.348 (inactive); in [3] it was -3.59 (inactive); in assay [4], 0.126 (inactive); in assay [6] it was 0.743 (inactive); in assay [14], -0.694 (inactive).

For `C=CCC(OC(C)=O)[C@@H]1[C@@H](N(Cc2ccc(-c3ccccc3)cc2)C(=O)c2cccc3ccccc23)c2cc(OCCCO)ccc2N1C(=O)Cc1ccc2ccccc2c1` (stereo not given in full), the composite z-score in [1] is -0.419; in assay [5], 0.95; in assay [7], -0.0407; in [8], 0.514; in assay [9], -0.377; in [10], -0.123. In addition, the composite z-score in assay [11] was -0.417; in [12] it was 0.122; in [13] it was 0.425; in assay [15], 0.0665; in assay [16], -0.202; in assay [17], -0.062. The composite z-score in [18] is -0.0827; in assay [19], -0.169; in [20], 0.796. Moreover, the z-score in assay [2] is -0.554 (inactive); in [3], -0.691 (inactive); in assay [4] it was -0.311 (inactive); in [6], 0.153 (inactive); in assay [14] it was -0.862 (inactive).

These data come from PubChem BioAssay.
